Experimental data published in the supplement of paper PMC13380429.

System: Vero E6 infected with SARS-CoV-2
Experiment: inhibition of SARS-CoV-2 cytopathic effect; higher = more antiviral protection, active = above 15
Settings: 48 h

Measured: inhibition of SARS-CoV-2 cytopathic effect

O=C(Nc1cc(Oc2cc(F)c(NC(=O)C3(C(=O)Nc4ccc(F)cc4)CC3)cc2F)ccn1)C1CC1 [altiratinib]
inactive: 1 nM -1% | 8.33 nM 2.23% | 100 nM 3.44% | 833.33 nM -1.62% | 10000 nM 1.09%

NC(=O)[C@H]1CCS[C@@H]2C[C@]3(CCCN3C(=O)Cc3ccc(NC(=O)COc4ccc(Cl)cc4Cl)cc3)C(=O)N12
inactive: 1 nM 0.49% | 8.33 nM 0.01% | 100 nM 1.37% | 833.33 nM 0.74% | 10000 nM -6.32%

Cc1cc(N2CCN([C@@H]3CN[C@H](C(=O)N4CCSC4)C3)CC2)n(-c2ccccc2)n1 [teneligliptin]
inactive: 1 nM 0.52% | 8.33 nM 1.21% | 100 nM 1% | 833.33 nM 1.12% | 10000 nM -2.67%

C=CC(=O)Nc1cccc(Oc2nc(Nc3ccc(N4CCN(C)CC4)cc3)ncc2Cl)c1
inactive: 1 nM -1.99% | 8.33 nM 1.76% | 100 nM -2.31% | 833.33 nM -12.8% | 10000 nM -1.76%

CCN(CC)CCOC(=O)C(Cc1cccc2ccccc12)CC1CCCO1 (mixture of isomers) [naftidrofuryl]
inactive: 1 nM 0.67% | 8.33 nM -0.29% | 100 nM 2.4% | 833.33 nM 1.45% | 10000 nM -1.13%

CCN1CCN(c2ccc(Nc3cc(N(C)C(=O)Nc4c(Cl)c(OC)cc(OC)c4Cl)ncn3)cc2)CC1
active: 10000 nM 23.9%
inactive: 1 nM -2.08% | 8.33 nM -5.16% | 100 nM 0.14% | 833.33 nM -2.75%

Cc1cc(C)c2c(c1)[C@@H](N(Cc1cc(C(F)(F)F)cc(C(F)(F)F)c1)c1nnn(C)n1)CCCN2C[C@H]1CC[C@H](C(=O)O)CC1 [evacetrapib]
inactive: 1 nM 2.13% | 8.33 nM -0.17% | 100 nM -3.28% | 833.33 nM -0.14% | 10000 nM 3.85%

COC(=O)C(Cc1ccc(OCCn2c(=O)sc3cc(C(=O)c4ccccc4)ccc32)cc1)C(=O)OC
inactive: 1 nM -0.38% | 8.33 nM 2.25% | 100 nM -1.78% | 833.33 nM -1.22% | 10000 nM 0.02%

Cc1nccn1CC1CCc2c(c3ccccc3n2C)C1=O (stereo not given) [ondansetron]
inactive: 1 nM 3.14% | 8.33 nM 0.05% | 100 nM -1.38% | 833.33 nM -1.32% | 10000 nM 3.44%

CCCCCCCCNC(C)C(O)c1ccc(SC(C)C)cc1 (stereo not given) [suloctidil]
inactive: 1 nM 0.05% | 8.33 nM -0.56% | 100 nM -0.38% | 833.33 nM 0.21% | 10000 nM -0.41%

COc1ccc(S(=O)(=O)N2CCCN(S(=O)(=O)c3ccc(OC)c(OC)c3)CC2)cc1OC
inactive: 1 nM -2.26% | 8.33 nM -1.47% | 100 nM -0.96% | 833.33 nM -5.53% | 10000 nM 6.2%

CCCNC(C)C(=O)Nc1ccccc1C (stereo not given) [prilocaine]
inactive: 1 nM 3.07% | 8.33 nM -1.58% | 100 nM -0.81% | 833.33 nM 2.12% | 10000 nM 2%

CC1CC(OC(=O)C(O)c2ccccc2)CC(C)(C)N1C (stereo not given) [eucatropine]
inactive: 1 nM 0.81% | 8.33 nM 3.45% | 100 nM 1.74% | 833.33 nM 0.69% | 10000 nM 0%

Oc1cc(O)cc(/C=C/c2ccc(O)c(O)c2)c1 [piceatannol]
inactive: 1 nM 2.41% | 8.33 nM -0.84% | 100 nM -0.97% | 833.33 nM 0.83% | 10000 nM 2.32%

COc1cc(NS(=O)(=O)c2ccc(N)cc2)ncn1 [sulfamonomethoxine]
inactive: 1 nM 0.65% | 8.33 nM 1.44% | 100 nM -1.17% | 833.33 nM 1.1% | 10000 nM 1.17%

CC1CCC(NC(=O)N(CCCl)N=O)CC1 (stereo not given) [semustine]
inactive: 1 nM 1.43% | 8.33 nM 1.15% | 100 nM -3.63% | 833.33 nM -1.54% | 10000 nM 0.45%

NCCCNCCSP(=O)(O)O [amifostine]
inactive: 1 nM 5.31% | 8.33 nM 3.29% | 100 nM 4.42% | 833.33 nM 1.87% | 10000 nM 3.86%

CC(C(=O)O)c1cccc(Oc2ccccc2)c1 (stereo not given) [fenoprofen]
inactive: 1 nM -0.67% | 8.33 nM -2.89% | 100 nM 0.97% | 833.33 nM -1.9% | 10000 nM -3.01%
